Assay results as given in PubChem BioAssay (Tox21).
“And” between values parts separate entries of the source, which are not always exact repeats. Equal values may be shown once. Values without a mark were called inactive. Results filed as inconclusive are left out. Entries that show only a call come without a potency. The source made the active and inactive calls. Unless noted, calls come from the whole dose curve; as a rule, active = well fitted curve in the direction sought with a large enough effect in the repeat runs; inconclusive = weak or mixed curves; inactive = no such curve, though single readings can be large; an effect the other way counts as inactive or inconclusive.

Experiments:
[1] = biological target: Thyrotropin-releasing hormone receptor (Homo sapiens) (UniProt P34981); assay: qHTS assay to identify small molecule agonists of the thyrotropin-releasing hormone receptor (TRHR) signaling pathway (AID 1346891; calls by dose curve;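 note: HEK293 cells expressing TRHR with calcium dye readout; series mostly up to about 58 µM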)
Thyrotropin-releasing hormone receptor (Homo sapiens), sequence (P34981 whole entry, looked up): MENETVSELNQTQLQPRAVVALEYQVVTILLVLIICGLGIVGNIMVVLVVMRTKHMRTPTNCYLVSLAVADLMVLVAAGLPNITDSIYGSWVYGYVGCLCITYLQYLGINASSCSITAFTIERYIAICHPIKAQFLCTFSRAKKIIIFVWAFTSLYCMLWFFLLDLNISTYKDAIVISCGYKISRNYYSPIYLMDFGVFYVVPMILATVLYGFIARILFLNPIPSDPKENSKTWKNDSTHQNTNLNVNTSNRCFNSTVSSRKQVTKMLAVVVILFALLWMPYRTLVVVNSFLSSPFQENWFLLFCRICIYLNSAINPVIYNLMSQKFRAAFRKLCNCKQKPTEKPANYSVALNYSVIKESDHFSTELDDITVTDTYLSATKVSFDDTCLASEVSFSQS
Summary of the method: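 Overnight-plated (18 h, 37 °C, 5% CO2) TRHR-Hek293 cells; 2 h calcium dye at 37 °C; compound in DMSO; 3-min kinetic fluorescence read.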

[2] = Human pregnane X receptor (PXR) small molecule agonists, qHTS cell viability counter screen (AID 1346977); note: nearly all actives have a fitted effect of over 50% in size; note: potency is the fitted concentration of half-maximal effect
Summary of the method: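 After a 5hr pre-incubation, PXR-Luc HepG2 cells received compounds plus positive control in DMSO and were kept 24hr at 37C. Cell viability was quantified by fluorescence from CellTiter-Fluor added for the final hour.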

[3] = Caspase-3/7 induction in CHO-K1 cells by small molecules, qHTS cell viability counter screen (AID 1346979); note: nearly all actives have a fitted effect of over 35% in size; note: potency is the fitted concentration of half-maximal effect
Summary of the method: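 Multiplexed with Caspase-Glo 3/7 in CHO-K1 cells, this counter screen added CellTiter-Fluor after 16hr of compound exposure and recorded fluorescence 1hr later.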

[4] = Caspase-3/7 induction in CHO-K1 cells by small molecules, qHTS assay (AID 1346980); note: nearly all actives have a fitted effect of over 15% in size
Summary of the method: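 Wild-type cells were seeded at 1,500 per well and settled 5 hr at 37 C, 5% CO2, then exposed to DMSO-dissolved compounds for 17 hr. Caspase-Glo 3/7 reagent was added, and luminescence was read after 30min at room temperature.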

[5] = Caspase-3/7 induction in HepG2 cells by small molecules, qHTS cell viability counter screen (AID 1346981); note: series mostly up to about 92 µM; nearly all actives have a fitted effect of over 30% in size
Summary of the method: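 Multiplexed with the caspase-3/7 assay: HepG2 cells, 16 hr compound treatment, CellTiter-Fluor viability detection by fluorescence.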

[6] = biological target: Nuclear receptor subfamily 1 group I member 2 (Rattus norvegicus) (UniProt Q9R1A7); assay: Rat pregnane X receptor (rPXR) activation by small molecules, qHTS assay (AID 1346983); conditions: rPXR luciferase reporter cells, One-Glo luminescence, 24 h; max activation: stronger effect = higher value; note: nearly all actives have a fitted effect of over 20% in size
Nuclear receptor subfamily 1 group I member 2 (Rattus norvegicus), sequence (Q9R1A7 whole entry, looked up): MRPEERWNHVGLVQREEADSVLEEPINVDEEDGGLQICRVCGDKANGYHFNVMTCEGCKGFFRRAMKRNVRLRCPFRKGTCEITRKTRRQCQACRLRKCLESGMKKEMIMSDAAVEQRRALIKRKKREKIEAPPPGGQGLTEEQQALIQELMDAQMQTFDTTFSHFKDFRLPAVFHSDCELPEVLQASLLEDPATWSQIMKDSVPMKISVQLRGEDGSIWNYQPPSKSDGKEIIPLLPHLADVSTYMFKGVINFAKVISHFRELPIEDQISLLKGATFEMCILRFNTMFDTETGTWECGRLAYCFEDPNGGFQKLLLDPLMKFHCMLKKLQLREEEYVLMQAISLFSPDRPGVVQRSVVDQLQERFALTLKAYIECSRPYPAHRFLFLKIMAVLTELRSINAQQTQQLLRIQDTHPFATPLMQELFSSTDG
Summary of the method: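 Cell-based rPXR luciferase reporter assay, 2,000 cells per well, rested 5hr at 37 C before compound addition in DMSO, then 24 hr at 37 C. One-Glo reagent was added and luminescence read after 30 min at room temperature.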

[7] = biological target: Nuclear receptor subfamily 1 group I member 2 (Homo sapiens) (UniProt O75469); assay: CYP3A4 induction through human pregnane X receptor (PXR) by small molecules, qHTS assay (AID 1346984); note: nearly all actives have a fitted effect of over 40% in size
Nuclear receptor subfamily 1 group I member 2 (Homo sapiens), sequence (O75469 whole entry, looked up): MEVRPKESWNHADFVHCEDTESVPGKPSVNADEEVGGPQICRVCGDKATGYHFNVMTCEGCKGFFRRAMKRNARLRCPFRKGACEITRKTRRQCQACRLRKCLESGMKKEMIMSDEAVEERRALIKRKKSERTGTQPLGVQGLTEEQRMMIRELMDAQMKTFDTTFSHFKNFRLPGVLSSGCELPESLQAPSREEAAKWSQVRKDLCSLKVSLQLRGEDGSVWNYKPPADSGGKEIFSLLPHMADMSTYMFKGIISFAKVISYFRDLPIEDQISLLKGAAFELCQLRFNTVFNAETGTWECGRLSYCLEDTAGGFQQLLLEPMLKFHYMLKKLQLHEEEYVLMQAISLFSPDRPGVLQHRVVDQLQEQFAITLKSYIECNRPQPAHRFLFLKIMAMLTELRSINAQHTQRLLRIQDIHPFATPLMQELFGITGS
Summary of the method: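 qHTS, concentration-response format: HepG2 DPX-2 line, PXR/CYP3A4-luc. Exposure 24 h, 37C. Substrate Luciferin-IPA 3uM final, 3 h. Detection One-Glo, 30 min RT.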

[8] = biological target: Nuclear receptor subfamily 1 group I member 2 (Homo sapiens) (UniProt O75469); assay: Human pregnane X receptor (PXR) activation by small molecules, qHTS assay (AID 1346985); note: nearly all actives have a fitted effect of over 40% in size; note: potency is the fitted concentration of half-maximal effect
Summary of the method: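 DPX-2 cells (HepG2 co-transfected with a PXR response element and a CYP3A4-promoter luciferase construct) were seeded at 2,000 per well, rested 5 hr at 37C, then exposed to DMSO-dissolved compounds for 24 hr. Activation was read as luciferase luminescence.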

[9] = Caspase-3/7 induction in HepG2 cells by small molecules, qHTS assay (AID 1346978); note: nearly all actives have a fitted effect of over 15% in size
Summary of the method: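 Wild-type HepG2 cells (2,000/well) were settled 5 h at 37 C, 5% CO2, then exposed to compounds in DMSO for 17 h. Caspase-3/7 activity was read by luminescence 30 min after adding Caspase-Glo 3/7 reagent at room temperature.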

[10] = biological target: Nuclear receptor subfamily 1 group I member 2 (Homo sapiens) (UniProt O75469); assay: Human pregnane X receptor (PXR) small molecule agonists, qHTS assay (AID 1346982); note: nearly all actives have a fitted effect of over 35% in size; note: potency is the fitted concentration of half-maximal effect
Summary of the method: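 We seeded PXR-Luc HepG2 cells in assay medium containing 5% charcoal-stripped FBS, added compounds 5 hr later, incubated 24 hr, and read luminescence with ONE-Glo reagent.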

Structure (SMILES) | outcome [1] | Potency [2] | Potency [3] | outcome [4] | outcome [5] | max activation [6] | Potency [7] | Potency [8] | outcome [9] | Potency [10]
NS(=O)(=O)c1cc(C2(O)NC(=O)c3ccccc32)ccc1Cl (stereo not given) | inactive | inactive | inactive | inactive | inactive | -0.257% | – | – | – | –
CN(C)CCn1nnnc1SCC1=C(C(=O)O)N2C(=O)[C@@H](NC(=O)Cc3csc(N)n3)[C@H]2SC1 | inactive | inactive | inactive | inactive | inactive | 14.1% | inactive | inactive | – | –
COC(C(=O)O)c1ccccc1 (stereo not given) | – | inactive | inactive | inactive | inactive | – | – | – | inactive | inactive
CSc1ccc(C=O)cc1 | – | inactive | inactive | inactive | inactive | – | – | – | inactive | –
CCCCc1ccc2cccc(S(=O)(=O)O)c2c1 | – | inactive | inactive | inactive | inactive | – | – | – | inactive | –
O=S(=O)(O)c1ccccc1O | – | inactive | inactive | inactive | inactive | – | – | – | inactive | inactive
Fc1ccccc1-c1ccccc1 | – | inactive | inactive | inactive | inactive | – | – | – | inactive | –
CCCCCCCCCCCCCCC | inactive | inactive | inactive | inactive | inactive | – | – | – | – | inactive
CC(C)(O)Cc1ccccc1 | inactive | inactive | inactive | inactive | – | – | – | – | – | inactive
CN(C)C(=O)C(CCN1CCC(O)(c2ccc(Cl)cc2)CC1)(c1ccccc1)c1ccccc1 | inactive | 23.7 µM (active) | – | inactive | – | – | – | – | – | inactive
CCN1CCCC(OC(=O)C(c2ccccc2)c2ccccc2)C1 (stereo not given) | inactive | – | inactive | inactive | inactive | 0.492% | – | – | inactive | –
Nc1ccn(C2CO[C@H](CO)O2)c(=O)n1 (stereo not given in full) | – | inactive | inactive | inactive | inactive | – | – | – | inactive | inactive
OCCN1C[C@H](O)[C@@H](O)[C@H](O)[C@H]1CO | inactive | inactive | inactive | inactive | inactive | -2.71% | inactive | inactive | – | inactive
O=[N+]([O-])c1ccc(Oc2ccc([N+](=O)[O-])cc2)cc1 | – | inactive | inactive | inactive | inactive | – | – | – | inactive | inactive
Cn1cnc2c(=O)[nH]c(N)nc21 | – | inactive | inactive | inactive | inactive | – | – | – | inactive | –
Cc1ncc(CSSCc2cnc(C)c(O)c2CO)c(CO)c1O | inactive | inactive | inactive | inactive | inactive | -2.5% | inactive | inactive | – | inactive
Cc1cc(C)cc(OCC2CNC(=O)O2)c1 (stereo not given) | – | inactive | inactive | inactive | – | -2.51% | inactive | inactive | – | inactive
O=C(O)C(O)[C@H](O)[C@@H](O)[C@H](O)[C@H](O)CO (stereo not given in full) | – | inactive | inactive | inactive | – | – | – | – | inactive | inactive
COc1cc(C(=O)N2CCOCC2)cc(OC)c1OC | – | inactive | – | inactive | inactive | -6.89% and 0.152% | inactive | inactive | inactive | inactive
CCCCCCCCC=O | – | inactive | inactive | inactive | inactive | – | – | – | – | –
CC1(C)SC(C)(C)SC(C)(C)S1 | – | inactive | inactive | inactive | inactive | – | – | – | inactive | inactive
c1cc(CN2CCCCC2)cc(OCCCNc2nc3ccccc3s2)c1 | – | 23.7 µM (active) | – | inactive | – | 2.06% | inactive | 22.4 µM (active) | – | 5.31 µM (active)
C=C(C)[C@@H]1CCC2=CC(=O)C[C@@H](C)[C@]2(C)C1 | – | inactive | inactive | inactive | inactive | – | – | – | – | –
C[C@H](O)C(=O)Nc1c(I)c(C(=O)NC(CO)CO)c(I)c(C(=O)NC(CO)CO)c1I | – | inactive | inactive | inactive | inactive | – | inactive | inactive | inactive | inactive
COC(=O)CCCC(=O)O | – | inactive | inactive | inactive | inactive | – | – | – | inactive | inactive
CCOC(=O)Nc1ccc2c(c1)N(C(=O)CCN1CCOCC1)c1ccccc1S2 | – | inactive | inactive | inactive | inactive | – | – | – | – | 7.5 µM (active)
O=C(CCOCCOCCOCCOCCC(=O)Nc1c(I)cc(I)c(C(=O)O)c1I)Nc1c(I)cc(I)c(C(=O)O)c1I | – | inactive | inactive | inactive | inactive | – | – | – | inactive | inactive

Structure (SMILES) | outcome [1] | Potency [2] | Potency [3] | outcome [4] | outcome [5] | max activation [6] | Potency [7] | Potency [8] | outcome [9] | Potency [10]
C#CC(O)CCCCC (stereo not given) | – | inactive | inactive | inactive | – | – | – | – | inactive | inactive
COc1ccc(NC(C)=O)cc1 | – | inactive | inactive | inactive | inactive | – | – | – | inactive | inactive
Nc1[nH]c(=O)ncc1F | – | inactive | inactive | inactive | inactive | -0.668% | inactive | inactive | inactive | inactive
Nc1cc(N)cc(C(=O)O)c1 | – | inactive | inactive | inactive | inactive | – | – | – | inactive | 34.4 µM (active)
CCCCCCCCCCCCCCCCCCOCC(O)CO (stereo not given) | – | inactive | – | inactive | inactive | 3.52% | inactive | inactive | inactive | inactive
CC(C)(C)CC(C)(C)N | – | inactive | inactive | inactive | inactive | – | – | – | – | inactive
CSc1nc(NC2CC2)nc(NC(C)(C)C)n1 | – | inactive | inactive | inactive | – | – | – | – | inactive | 21.7 µM (active)
Nc1nc(F)nc2c1ncn2[C@@H]1O[C@H](CO)[C@@H](O)[C@@H]1O | – | inactive | inactive | inactive | inactive | -2.35% | inactive | inactive | inactive | inactive
OC/C=C/c1ccccc1 | – | inactive | inactive | inactive | – | -5.54% | inactive | inactive | inactive | inactive
CC(C)CCCC(C)CCCC(C)CCCCC(C)CCCC(C)CCCC(C)C (stereo not given) | – | inactive | – | inactive | – | -0.619% | – | inactive | inactive | inactive
NC(=O)Nc1nc2ccccc2[nH]1 | – | inactive | inactive | inactive | – | – | – | – | inactive | inactive
NC(N)=NS(=O)(=O)c1ccc(N)cc1 | – | inactive | inactive | inactive | – | -6.55% | inactive | inactive | inactive | –
COc1cc(CCC(C)=O)ccc1O | – | – | inactive | inactive | inactive | – | – | – | inactive | inactive
O=Cc1ccccc1[N+](=O)[O-] | – | inactive | inactive | inactive | inactive | – | – | – | inactive | inactive
COc1cc(C)cc(O)c1 | – | inactive | inactive | inactive | – | – | – | – | inactive | inactive
Cc1cc(C)c(NC(=O)CN(CC(=O)O)CC(=O)O)c(C)c1Br | – | inactive | inactive | inactive | inactive | -1.5% | inactive | inactive | inactive | inactive
CCCCCCOC(=O)CC(CC(=O)OCCCCCC)(OC(=O)CCC)C(=O)OCCCCCC | – | inactive | inactive | inactive | inactive | – | – | – | – | inactive
CCCCCOC(=O)Nc1nc(=O)n([C@@H]2O[C@H](C)[C@@H](O)[C@H]2O)cc1F | – | inactive | inactive | inactive | inactive | -1.91% | inactive | inactive | – | inactive
Cc1ccccc1C(=O)O | – | inactive | – | inactive | inactive | – | – | – | inactive | 30.1 µM (active)
CCCC=O | – | inactive | inactive | inactive | – | – | – | – | – | inactive
C/C=C1\C(=O)C[C@H]2[C@@H]3CCC4=CC(=O)CC[C@]4(C)[C@H]3CC[C@]12C | – | inactive | – | inactive | inactive | – | – | – | inactive | –
Cc1nc(-c2ccc(OCC(C)C)c(C#N)c2)sc1C(=O)O | – | inactive | inactive | inactive | inactive | – | – | – | inactive | 0.106 µM (active)
OCc1ccccn1 | – | inactive | – | inactive | inactive | -1.13% | inactive | inactive | inactive | inactive
N#CC1(O)CCCCC1 | – | 17.4 µM (active) | 27.5 µM (active) | inactive | – | – | – | – | inactive | 17.4 µM (active)
N[C@@H](CS)C(=O)O | – | inactive | inactive | inactive | – | – | – | – | inactive | inactive
NC(CS)C(=O)O (stereo not given) | – | inactive | inactive | inactive | inactive | -0.0152% | inactive | inactive | inactive | inactive
C1=C\CC/C=C\CC/C=C\CC/1 | – | inactive | inactive | inactive | inactive | – | – | – | – | inactive
